In PubChem BioAssay (EPA / NIEHS):
Inconclusive results are not listed. Some compounds were tested as several samples or in several runs, with calls that do not always agree. The source made the active and inactive calls. The calls were made as follows, unless noted: active = hit-call score of the fitted dose curve at least 0.9, where 1 is the maximum; inconclusive = response in the unintended direction; inactive = score below 0.9.

Assays:
[1] = CCTE_Simmons_CellTiterGLO_HEK293T: Viability Assessment in CCTE's Assays for Thyroperoxidase (TPO) Inhibition, Simmons Lab (AID 2283665);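 as to AC50: cells exposed to compound for 24 h before readout; actives reduce ATP signal below DMSO vehicle meaning cytotoxicity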
Outline: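 Luminescent ATP readout (CellTiter-Glo, 20 min at room temperature) after 24 hr exposure of HEK293T cells to 5 nM–87.5 uM final compound; signal loss relative to DMSO vehicle indicated cytotoxicity; dichlone titrated as positive control.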

[2] = Tanguay_ZF_120hpf_TR_legacy: (Legacy) Oregon State University Tanguay Lab 120 Hour Post-fertilization zebrafish Assay for Touch Response (AID 2283667)
Outline: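 Readout is presence or absence of touch response in 120 hpf zebrafish larvae, assessed by brightfield observation after continuous static exposure at 28C. Final vehicle was 0.64% (vol/vol) DMSO.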

[3] = STM_H9_OrnithineISnorm_perc: Stemina devTOX quickPredict H9 human embryonic stem cell (hESC)-based Assay for Ornithine (ORN) Metabolite Biomarker, Normalized (AID 2283712; active = hit-call score of the fitted dose curve at least 0.9, where 1 is the maximum; inactive = score below 0.9;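 also: ornithine released into spent medium during last day measured by mass spectrometry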)
Outline: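 UPLC-HRMS readout: endogenous ornithine EIC area / 13C-ORN internal standard, then % of 0.1% DMSO median. H9 hESCs (pluripotent), 72h exposure, re-dosed with fresh media q24h; last 24-h spent media, deproteinized in 40% acetonitrile.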

[4] = STM_H9_CystineISnorm_perc: Stemina devTOX quickPredict H9 human embryonic stem cell (hESC)-based Assay for Cystine (CYSS) Metabolite Biomarker, Normalized (AID 2283713; active = hit-call score of the fitted dose curve at least 0.9, where 1 is the maximum; inactive = score below 0.9)
Outline: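 UPLC-HRMS read-out: endogenous cystine peak area in spent medium, normalized to isotope-labeled internal standard and to median of 0.1% DMSO controls. Pluripotent H9 cells, 72h exposure, daily medium/compound replenishment; medium from last 24h sampled.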

[5] = STM_H9_OrnCyssISnorm_ratio: Stemina devTOX quickPredict H9 human embryonic stem cell (hESC)-based Assay for Ornithine (ORN):Cystine (CYSS) Ratio (AID 2283714)
Outline: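 H9 hESC, 72h, q24h re-dose; last-day media → acetonitrile deproteinization → UPLC-HRMS. ORN:CYSS ratio from isotope-normalized EIC areas, vs 0.1% DMSO; MTX references on each plate.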

[6] = CEETOX_H295R_MTT_cell_viability: Viability Assessment in the CeeTox HT-H295R MTT Assay (AID 2283718; active = hit-call score of the fitted dose curve at least 0.9, where 1 is the maximum; inactive = score below 0.9;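 as to AC50: curve fitted both ways so AC50 may mark viability loss or gain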)
Outline: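 H295R cells prestimulated 48 h with 10 uM forskolin, then exposed 48 h to test chemical (0.1% DMSO final). Viability by MTT (0.5 mg/ml, 4 h, 37 C), absorbance 570/650 nm; percent change versus DMSO, bidirectional fit.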

[7] = Tanguay_ZF_120hpf_ActivityScore_legacy: (Legacy) Oregon State University Tanguay Lab 120 Hour Post-fertilization zebrafish Assay Score for Activity (AID 2283742);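 as to AC50: dechorionated Tropical 5D wild-type zebrafish embryos held singly per well; static exposure from 6 hpf until 120 hpf at 28 °C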
Outline: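 In this whole-embryo screen, dechorionated zebrafish were exposed from 6 hpf until 120 hpf at 28C under a 0.64% DMSO vehicle. Developmental malformations and death were recorded by brightfield microscopy as binary endpoints.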

[8] = target: Luciferin 4-monooxygenase (Photinus pyralis) (UniProt P08659); test: CCTE_Simmons_QuantiLum_inhib_2: CCTE's Firefly Luciferase Inhibition Assay, Simmons Lab (AID 2283767);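 as to AC50: potency for inhibitors that lower luciferase luminescence relative to DMSO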
Sequence of Luciferin 4-monooxygenase (Photinus pyralis) (P08659 whole entry, looked up): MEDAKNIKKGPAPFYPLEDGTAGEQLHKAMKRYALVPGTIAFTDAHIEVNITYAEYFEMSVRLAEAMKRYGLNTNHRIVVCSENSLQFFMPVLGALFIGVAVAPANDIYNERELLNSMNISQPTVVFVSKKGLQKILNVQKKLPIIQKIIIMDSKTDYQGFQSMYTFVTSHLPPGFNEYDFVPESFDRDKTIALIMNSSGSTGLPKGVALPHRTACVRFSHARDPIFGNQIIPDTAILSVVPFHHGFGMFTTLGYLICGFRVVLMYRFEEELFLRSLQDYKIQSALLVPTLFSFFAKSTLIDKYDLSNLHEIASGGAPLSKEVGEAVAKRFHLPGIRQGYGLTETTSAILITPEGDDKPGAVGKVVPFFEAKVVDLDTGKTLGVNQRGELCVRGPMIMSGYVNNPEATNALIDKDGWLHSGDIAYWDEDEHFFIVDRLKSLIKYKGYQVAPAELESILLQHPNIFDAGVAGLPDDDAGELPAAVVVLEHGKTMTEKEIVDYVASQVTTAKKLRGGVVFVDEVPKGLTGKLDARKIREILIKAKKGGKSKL
Outline: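 Cell-free QuantiLum luciferase, 5 ng/well; compounds 5 nM–87.5 uM final, 8 conc, 0.5% DMSO; 30 min, 37C, dark. Detection reagent (150 uM D-luciferin, 147 uM dATP, CoA, DTT, pH 7.8 final) injected per well, kinetic luminescence. Triplicate biological replicates.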

[9] = ArunA_CellTiter_hNC: Viability Assessment in the ArunA Biomedical's Oris Neural Crest (hNC) Cell Migration Assay (AID 2283752)
Outline: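 hNC cells (H9 ESC-derived), 60,000/well, Matrigel, LIF + bFGF medium; 16 h 37C attachment; 72 h compound in test medium; CellTiter Aqueous One read-out; loss-of-signal vs DMSO baseline.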

[10] = ArunA_CellTiter_hNP: Viability Assessment in the ArunA Biomedical's Oris Neural Crest (hNC) Cell Migration Assay (AID 2283753)
Outline: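 Viability read with CellTiter 96 Aqueous One after 72 h chemical exposure of human hNP1 neuroprogenitors, which were plated on Matrigel in LIF/bFGF medium 16 h beforehand. Endpoint fitted in positive direction relative to DMSO.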

[11] = ArunA_Migration_hNP: ArunA Biomedical's Oris Neuroprogenitor (hNP) Cell Migration Assay (AID 2283754)
Outline: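 Readout is calcein-AM fluorescence (ex494/em517) of cells migrating into the detection zone, relative to DMSO. hNP1 cells (H9-derived) grown on Matrigel behind stoppers 16 h, then stoppers pulled and chemical applied 72 h; cytochalasin D as control.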

[12] = ArunA_Migration_hNC: ArunA Biomedical's Oris Neural Crest (hNC) Cell Migration Assay (AID 2283755)
Outline: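 Calcein-AM fluorescence (ex494 nm/em 517 nm) in the stopper-defined detection zone quantifies migration of hNC cells after 72 h chemical exposure; 60,000 cells/well plated on Matrigel with LIF and bFGF, 16 h pre-incubation. DMSO baseline.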

[13] = ArunA_NOG_NucleusCount: ArunA Biomedical's Neurite Outgrowth (NOG) Assay for Nucleus Count (AID 2283756)
Outline: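 Viable neuron count, from Hoechst nuclei passing size and intensity gates, imaged at 20x on differentiated H9-derived human neurons. Exposure lasted 48 h from seeding; activity was scored relative to DMSO.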

[14] = ArunA_NOG_NeuriteLength: ArunA Biomedical's Neurite Outgrowth (NOG) Assay for Neurite Length (AID 2283757)
Outline: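 Total neurite length per neuron, from traced βIII-tubulin-labelled processes longer than 10 um on viable Hoechst-gated cells, was scored as decrease from DMSO. Cells were hESC (H9)-derived neurons given 48 h chemical exposure immediately after seeding.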

[15] = ArunA_NOG_NeuritesPerNeuron: ArunA Biomedical's Neurite Outgrowth (NOG) Assay for Neurites Per Neuron (AID 2283758)
Outline: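 Differentiated human H9-derived neurons exposed to chemicals for 48 h from seeding, then stained with Hoechst and βIII-tubulin/DyLight 488. Automated imaging counted neurites (processes >10 um) per valid neuron; loss of signal versus DMSO scored.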

[16] = ArunA_NOG_BranchPointsPerNeurite: ArunA Biomedical's Neurite Outgrowth (NOG) Assay for Branch Points Per Neurite (AID 2283759)
Outline: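 Automated image analysis traced neurites (processes >10 um) from valid cell bodies after Hoechst and βIII-tubulin staining. hNN cells from H9 embryonic stem cells, 48 h exposure. Fitted bidirectionally against DMSO.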

[17] = tested on: zebrafish Androgen Receptor (AR), gene 100005148; test: ATG_zfAR_XSP1: Attagene TRANS-FACTORIAL Multi-Species (XSP1) HepG2 Assay for zebrafish Androgen Receptor (AR) (AID 2283771)
Outline: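 Gain-of-signal versus DMSO was measured as reporter transcripts quantified by RT-PCR, fluorescent labelling and capillary electrophoresis after 24 h chemical exposure. The cells were HepG2 expressing a chimeric zebrafish AR-GAL4, co-stimulated with 3 nM 6-alpha-fluorotestosterone.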

[18] = tested on: Thyroperoxidase (TPO), gene 445522; test: CCTE_Simmons_GUA_TPO: CCTE's Guaiacol Assay for Thyroperoxidase (TPO) Inhibition, Simmons Lab (AID 2283750)
Outline: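 Porcine thyroid microsomes (25 ug) in 200mM potassium phosphate, preincubated 30 s at 37C with compound (8 concentrations, 5 nM–87.5 uM) and 35mM guaiacol; 1mM H2O2 starts reaction. Absorbance change at 450nm over first 80 s; loss of signal versus DMSO, three replicates.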

[19] = read-out: Cytochrome P450 (CYP24A1_1), CYP24A1 (gene 1591); test: LTEA_HepaRG_CYP24A1_1: Life Technologies and Expression Analysis (LTEA) Assay for Cytochrome P450 (CYP24A1_1) using HepaRG (AID 2283671; active = hit-call score of the fitted dose curve at least 0.9, where 1 is the maximum; inactive = score below 0.9); conditions: mRNA level, 48 h; actives raise or lower the signal
Outline: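 Cultures of human HepaRG were treated in duplicate for 48 h (0.5% DMSO vehicle, highest dose 100 uM). CYP24A1 mRNA by qRT-PCR, normalized to ACTB, GAPDH, POLR2A.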

Measured: AC50

CCOC(=O)c1ccc(C2CCC(NC[C@H](O)COc3ccc(O)c(NS(C)(=O)=O)c3)CC2)cc1 (some centres not stated)
inactive: [2] | [3] | [6] | [7] | [8]
active: [1] 18.3 µM | [4] 1.37 µM | [5] 1.42 µM

Oc1ccc2c(c1)-c1ccccc1C2
inactive: [8]
active: [1] 60.1 µM | [2] 32.1 µM | [6] 32.8 µM | [7] 46.6 µM

CCCCCCc1ccc(O)cc1O
inactive: [2] | [8]
active: [1] 21.3 µM | [7] 43.8 µM

O=c1n(CC2CO2)c(=O)n(CC2CO2)c(=O)n1CC1CO1 (configuration not stated)
active: [3] 0.49 µM | [4] 0.166 µM | [5] 0.295 µM
inactive: [1] | [2] | [7] | [8]

CC(C)=CCC/C(C)=C\CO
inactive: [1] | [2] | [6] | [7] | [8]

CN(C)c1ccc(N=NS(=O)(=O)O)cc1
active: [3] 28.5 µM | [4] 16.9 µM | [5] 20.5 µM
inactive: [1] | [2] | [7] | [8]

O=P(OC(CCl)CCl)(OC(CCl)CCl)OC(CCl)CCl
active: [7] 38.3 µM | [12] 1.97 µM
not listed: [2] | [6] | [18] | [19]
inactive: all other assays above

CCC(C)(C)C(=O)O[C@H]1C[C@@H](C)C=C2C=C[C@H](C)[C@H](CC[C@@H]3C[C@@H](O)CC(=O)O3)[C@H]21
inactive: [4] | [6] | [8]
active: [1] 43.8 µM | [2] 0.664 µM | [3] 0.000728 µM | [7] 0.403 µM

O=C(CCCCCCCCc1cccnc1)N1CCC(C=C(c2ccccc2)c2ccccc2)CC1
inactive: [2] | [7] | [8]
active: [1] 5.13 µM

CCNc1ccccc1
inactive: [1] | [2] | [7] | [18] | [8]

C=CC(=C)CCC=C(C)C
inactive: [1] | [2] | [19] | [7]

CC[C@H](C)C(=O)O[C@H]1C[C@@H](C)C=C2C=C[C@H](C)[C@H](CC[C@@H]3C[C@@H](O)CC(=O)O3)[C@H]21
inactive: [1] | [2] | [3] | [6] | [8]
active: [4] 13.2 µM | [5] 6.84 µM | [7] 1.68 µM | [8] 77.6 µM

CC/C(=C\C(=N/O)C(N)=O)C(C)[N+](=O)[O-] (configuration not stated)
inactive: [1] | [2] | [7] | [8]

On1ccccc1=S
active: [3] 8.49 µM | [4] 5.86 µM | [5] 7.94 µM | [18] 85.9 µM | [8] 9 µM
inactive: [1] | [2] | [7]

CCOc1cccc(-n2cc(C(=O)N3CCN(c4cc(C(=O)O)c5ccccc5c4)CC3)nc2-c2ccc(C)cc2)c1
inactive: [2] | [6] | [7] | [8]
active: [1] 22.6 µM

CN(C)c1ccc(Cc2ccc(N(C)C)cc2)cc1
active: [1] 22.3 µM
inactive: [2] | [6] | [7] | [8]

Cc1ccc(N)cc1O
inactive: [1] | [2] | [6] | [7]
active: [18] 3.61 µM | [8] 17.4 µM

O=C(O)CCN(C1(C(=O)NO)CCCC1)S(=O)(=O)c1ccc(Oc2ccc(F)cc2)cc1
inactive: [1] | [2] | [7] | [8]

Nc1cccc(N)c1
inactive: [1] | [2] | [7]

C[C@](N)(Cc1ccc(O)c(O)c1)C(=O)O
inactive: [2] | [6] | [7]
active: [1] 39.8 µM | [8] 53.8 µM

NC(=O)NO
inactive: [1] | [2] | [7] | [8]
active: [3] 371 µM | [4] 153 µM | [5] 392 µM

Nc1ccc(Nc2ccccc2)cc1
active: [1] 38.4 µM | [3] 4.61 µM | [4] 2.69 µM | [5] 3.03 µM | [7] 30.1 µM
inactive: [6] | [8]

CC(C)=CCCC(C)CCO (configuration not stated)
inactive: [1] | [2] | [7] | [8]

CC(C)(O)c1coc(S(=O)(=O)NC(=O)Nc2c3c(cc4c2CCC4)CCC3)c1
active: [1] 22.4 µM
inactive: [2] | [6] | [7] | [8]

O=C(OC[C@H]1O[C@@H](OC(=O)c2cc(O)c(O)c(OC(=O)c3cc(O)c(O)c(O)c3)c2)[C@H](OC(=O)c2cc(O)c(O)c(OC(=O)c3cc(O)c(O)c(O)c3)c2)[C@@H](OC(=O)c2cc(O)c(O)c(OC(=O)c3cc(O)c(O)c(O)c3)c2)[C@@H]1OC(=O)c1cc(O)c(O)c(OC(=O)c2cc(O)c(O)c(O)c2)c1)c1cc(O)c(O)c(OC(=O)c2cc(O)c(O)c(O)c2)c1
inactive: [2] | [7]
active: [1] 1.41 µM | [8] 21.6 µM
